In PubChem BioAssay AID720700 (The Scripps Research Institute Molecular Screening Center, 2013):
The campaign covered roughly 370,000 compounds. About 3,100 (0.84%) were called active. Rule as the data show it: active = inhibition above about 9.5%; inactive = the rest. For the sample, actives were picked, then their nearest neighbours and some compounds at random.

biological target: 1-phosphatidylinositol 4,5-bisphosphate phosphodiesterase gamma-1 (Homo sapiens) (UniProt P19174); experiment: PLC-gamma1 enzyme inhibitors, primary screen, biochemical, fluorescence, purified enzyme (AID 720700); conditions: purified PLC-gamma1, fluorogenic substrate, at 12.2 µM, hits give high values
Sequence (P19174 whole entry, looked up): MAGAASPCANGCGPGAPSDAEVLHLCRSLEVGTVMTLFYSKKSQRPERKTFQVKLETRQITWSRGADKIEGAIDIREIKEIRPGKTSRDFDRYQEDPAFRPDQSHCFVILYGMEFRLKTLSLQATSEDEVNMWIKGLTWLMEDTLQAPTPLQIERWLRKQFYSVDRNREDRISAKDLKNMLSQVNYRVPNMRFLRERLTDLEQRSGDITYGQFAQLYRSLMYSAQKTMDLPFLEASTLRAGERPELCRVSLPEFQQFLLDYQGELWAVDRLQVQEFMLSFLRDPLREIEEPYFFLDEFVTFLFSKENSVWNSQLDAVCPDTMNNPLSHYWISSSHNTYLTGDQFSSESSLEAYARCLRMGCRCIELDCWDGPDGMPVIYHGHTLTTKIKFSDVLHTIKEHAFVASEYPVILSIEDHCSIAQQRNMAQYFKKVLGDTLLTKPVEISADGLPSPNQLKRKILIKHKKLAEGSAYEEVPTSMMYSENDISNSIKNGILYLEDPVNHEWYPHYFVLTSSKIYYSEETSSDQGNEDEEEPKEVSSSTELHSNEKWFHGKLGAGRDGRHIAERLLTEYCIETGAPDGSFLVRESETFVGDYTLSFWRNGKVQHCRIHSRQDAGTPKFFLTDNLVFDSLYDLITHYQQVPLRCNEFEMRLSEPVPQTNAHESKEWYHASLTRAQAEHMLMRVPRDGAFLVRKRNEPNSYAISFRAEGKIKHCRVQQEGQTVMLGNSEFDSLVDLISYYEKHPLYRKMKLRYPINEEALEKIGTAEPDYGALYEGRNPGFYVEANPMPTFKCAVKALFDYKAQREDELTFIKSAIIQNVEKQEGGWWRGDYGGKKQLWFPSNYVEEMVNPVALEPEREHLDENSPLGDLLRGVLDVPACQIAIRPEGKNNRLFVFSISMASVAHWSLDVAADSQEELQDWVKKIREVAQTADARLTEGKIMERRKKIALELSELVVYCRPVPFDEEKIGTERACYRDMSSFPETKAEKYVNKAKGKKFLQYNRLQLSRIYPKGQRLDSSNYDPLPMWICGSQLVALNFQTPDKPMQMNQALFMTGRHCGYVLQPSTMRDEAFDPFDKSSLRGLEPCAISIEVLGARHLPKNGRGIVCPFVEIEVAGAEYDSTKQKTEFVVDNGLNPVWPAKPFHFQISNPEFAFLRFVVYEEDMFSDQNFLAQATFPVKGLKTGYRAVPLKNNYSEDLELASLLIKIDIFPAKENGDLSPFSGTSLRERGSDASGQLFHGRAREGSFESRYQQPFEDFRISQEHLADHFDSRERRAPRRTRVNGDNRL

inhibition, active:
CCOC(=O)[C@]12CCCC=C1N(CCCOC)C(=O)[C@@H]2CC(=O)N1CCOCC1 10.2%, Cc1ccc(-c2cn(S(=O)(=O)c3cccc([N+](=O)[O-])c3)nc2N)cc1 11.4%, COc1ccc(CCNC(=O)COC(=O)Cc2ccccc2F)cc1 10.7%, O=S(=O)(Nc1ccc(Oc2ncccn2)c(Cl)c1)c1ccc(F)cc1 9.74%, COc1ccc(/C(C)=N/N2CCOCC2)c(O)c1 15.9%, C[C@]12c3[nH]c4ccc(Cl)cc4c3CCN1C(=O)[C@@H](CC(=O)NCCCn1ccnc1)C[C@@H]2C(=O)N1CCOCC1 13.5%, O=C(NC12CC3CC(CC(C3)C1)C2)N1CCCC(CO)C1 (centres undefined) 11.5%, C=CCOc1ccccc1/C=N/NC(=O)Cc1ccccc1 13.9%, CC1(C)CC(=O)C=C(NCCN2CCNCC2)C1 10.7%, CN(CC(=O)NC1CCCCC1)S(=O)(=O)c1ccc(Br)s1 10.4%, Cc1ccc(C=O)c([B-](F)(F)F)c1 9.66%, COc1ccccc1C(=O)N1C(CC(=O)Nc2ccccc2C)C(=O)NC2CCCCC21 (centres undefined) 9.7%, COCCNC(=O)C(c1ccc(O)cc1)N(C(=O)CCC(=O)Nc1nccs1)c1ccc(C)cc1 (centres undefined) 15.2%, O=S(=O)(c1ccc(F)cc1)N1CCN(C(=S)NC2CCCC2)CC1 10.9%, CC1Oc2ccccc2N(Cc2cccnc2)C1=O (centres undefined) 11%, CC(C)Oc1ccc(CC(=O)NNC(=S)Nc2ccc(Br)cc2)cc1 9.8%, Cc1cccc(NC(=O)c2ccc3c(=O)n(CC4CCCO4)c(=S)[nH]c3c2)c1 (centres undefined) 10.2%

inhibition, inactive:
CC(=O)O[C@@]1(C(C)=O)CCC2[C@H]3C=C(C)C4=CC(=O)CC[C@@]4(C)C3CC[C@]21C (some centres undefined) -2.78%, CC1CCN(c2ccc(C(=O)O)cc2NS(=O)(=O)c2ccc(Br)s2)CC1 2.88%, COC(=O)[C@]12C[C@H](CC(=O)NCC34CC5CC(CC(C5)C3)C4)C(=O)N(Cc3ccc(Cl)cc3Cl)C1=C[C@H](COCc1ccccc1)O[C@@H]2C -0.03%, Oc1oc(-c2ccccc2Br)nc1/C=N/c1ccccn1 -17.6%, O=C(CN1CCCCC1)Nc1ccccc1C(=O)NC1CC1 3.56%, COc1ccc(-n2c(SCC(=O)Nc3ccc4c(c3)OCCO4)nnc2-c2ccc(Cl)cc2)cc1 2.18%, COc1cccc(CNC(=O)C2CCCN(c3nc4ccccc4o3)C2)c1OC (centres undefined) 0.94%, CSc1ccccc1NC(=O)c1cc(Cl)sc1Cl 3.13%, CCn1c2ccccc2c2cc(NC(=O)CSc3nnc(-c4ccccc4)n3-c3ccc(C)cc3)ccc21 -1.61%, Cc1ccc(-n2c(SCC(=O)Nc3cccc4ccccc34)nnc2-c2ccccn2)cc1 -0.11%, O=C(CNCCO)NC12CC3CC(CC(C3)C1)C2 9.27%, COC(=O)[C@]12C[C@H](CC(=O)N3CCOCC3)C(=O)N(Cc3ccc(Cl)cc3Cl)C1=C[C@H](COCc1ccccc1)O[C@@H]2C 1.02%, CCOC(=O)Nc1ccc(S(=O)(=O)N(C)C(C)C)cc1 0.75%, CCCCCN1CCCCC(NC(=O)C(C)CCC)C1=O (centres undefined) 0.76%, CC(C)(C)c1ccc(CSc2nnc(-c3cccs3)o2)cc1 0.5%, O=C(Nc1ccc(S(=O)(=O)N2CCOCC2)cc1)c1ccc2ncsc2c1 -4.28%, O=C(Cn1cc(/C=N/NC(=O)c2cccc(C(F)(F)F)c2)c2ccccc21)Nc1ccc(F)cc1 -0.8%, CCCCNC(=O)C[C@H]1C[C@@]2(C(=O)OC)C(=C[C@H](COCc3ccccc3)O[C@@H]2C)N(Cc2ccc(Cl)cc2Cl)C1=O 2.69%, O=S1(=O)c2c(NCc3ccco3)cccc2Oc2ccccc2CN1Cc1cn(Cc2cccc(C(F)(F)F)c2)nn1 -41.1%, COC(CNC(=O)[C@H](Cc1ccccc1)NC1(C(=O)NC2CCCCC2)CCCCC1)OC 0.41%, Cc1cc(NC(=O)CN2C(=O)NC(CCc3ccccc3)C2=O)no1 (centres undefined) -2.53%, O=C(CNC(=O)c1ccc(Br)o1)NCC1CCCO1 (centres undefined) -1.19%, COc1ccc(C(C)=O)cc1COC(=O)Cn1cnc2ccccc2c1=O 5.51%, CN(C(N)=NC(=O)/C=C/c1ccccc1)C(C#Cc1ccccc1)Cc1ccccc1 (centres undefined) -3.61%, Cc1cc(C)c(NC(=O)CN2CCCCCC2)c(C)c1 4.73%, COC(=O)[C@]12C[C@H](CC(=O)NCCCN3CCCC3=O)C(=O)N(CCc3ccc(OC)c(OC)c3)C1=C[C@H](COCc1ccccc1)O[C@@H]2C 4.14%, CCOC(=O)Nc1ccc2c(c1)N(C(=O)CCCl)c1ccccc1[S@]2=O -0.45%, COc1ccc(-c2cc(-c3nnc(SCc4ccc([N+](=O)[O-])cc4)n3N)[nH]n2)cc1 -0.19%, O=C(C1CCCN1S(=O)(=O)c1ccccc1)N1CCc2ccccc2C1 (centres undefined) -1.86%, O=C(C1CCN(S(=O)(=O)c2ccccc2)CC1)N1CCN(C2CCCCC2)CC1 -0.77%, C=CCN1C(=O)[C@H](CC(=O)NCCCN2CCCC2=O)[C@@]2(C(=O)OCC)CCCC=C12 -1.95%, O=C(CCCCCN1C(=O)C2C3C=CC(C3)C2C1=O)Nc1ccccc1 (centres undefined) 4.2%, O=C(NCCc1c[nH]c2ccccc12)OCc1cn(-c2c(F)cccc2F)nn1 -2.05%, COCCCN(C(=O)Cn1ncc2c(=O)oc3ccc(C)cc3c21)C(C)c1ccncc1 (centres undefined) 2.83%, O=C(COC(=O)Cc1ccccc1F)NCCc1ccccc1 -0.55%, CN(C)/C=C(/C(=O)c1ccc(F)cc1)S(=O)(=O)c1ccc(F)cc1 -0.23%, COc1ccc(C(=O)Nc2c(N)nc(SCC(=O)Nc3ccc(C(C)=O)cc3)[nH]c2=O)cc1 -0.47%, COC(=O)[C@]12C[C@H](CC(=O)NCc3ccccc3)C(=O)N(CCC3=CCCCC3)C1=C[C@H](C(C)C)O[C@@H]2C1CC1 4.87%, CCC(C)CN1C(=O)CSCC1(C)C(=O)NCc1ccccc1 (centres undefined) 3.07%, COc1ccc(N2CC(C(=O)NCCS(=O)(=O)N3CCN(c4ccccc4)CC3)CC2=O)cc1 (centres undefined) 4.62%, CC(=O)Nc1ccc(OC[C@@H](O)CN2CCC(C(O)(c3ccccc3)c3ccccc3)CC2)cc1 -0.12%, Cc1ccc(-n2c(SCC(=O)Nc3ccc(S(=O)(=O)Nc4nccs4)cc3)nnc2-c2ccccn2)cc1 -1.19%, C[C@@H]1ON(C)[C@H]2C[C@H]3c4[nH]c5cccc(-c6ccc7c(c6)OCO7)c5c4CCN3C[C@@H]12 -51.7%, CC(C)CNS(=O)(=O)CC1NCCc2ccccc21 (centres undefined) 1.24%, CCOC(=O)[C@@]12CCC3=C1N(CCC3)C(=O)[C@H](CC(=O)N1CCN(C(=O)c3ccco3)CC1)C2 -1.32%, Cc1n[nH]c(=O)n1-c1ccc(Oc2ccccc2)cc1 -0.23%, O=C(OC12CCCN(C1)/C(=C/c1ccccc1)C2)c1ccco1 (centres undefined) 6.33%, CN(C)S(=O)(=O)c1cccc(NC(=O)COC(=O)c2cc(=O)[nH]c(=O)[nH]2)c1 5.81%, C=CCN(Cc1ccc2c(c1)OCO2)C(C#CC1CC1)C(C)(C)C (centres undefined) -0.25%, CCCc1ccc(OCC(O)CN2CCN(C(=O)OCC)CC2)cc1 (centres undefined) 8.68%, O=C(NC1CCCCN(Cc2cccc(C(F)(F)F)c2)C1=O)c1ccccc1I (centres undefined) -1.03%, Cc1cccc(C(=O)Nc2c(-c3ccc(F)cc3)nc3ncccn23)c1 -270%, O=C(C(=O)N1CCN(c2ccccc2)CC1)c1ccc2c(c1)OCO2 -0.77%, O=C1N[C@H](Cc2c[nH]c3ccccc23)COC(=O)[C@H](Cc2ccc(F)cc2)C/C=C\C[C@H]1CC(=O)N(CCO)Cc1ccccc1 1.6%, COC(=O)[C@]1(S(=O)(=O)c2ccccc2)C[C@@H]2ON=C(c3ccc(OC)cc3)[C@@H]2C1 -2.22%, O=C(NC1CCCC1)C1CSCCS(=O)(=O)N1Cc1ccccc1 (centres undefined) -0.17%, O=C(NCc1ccccc1)[C@@H]1CCCN1C(=O)[C@H]1CCCN1C(=O)c1cccc(Cl)c1 0.25%, COc1ccc(C2C(C(C)=O)=C(O)C(=O)N2CCc2c[nH]c3ccccc23)cc1 (centres undefined) 0.47%, Cc1cc(C)cc(N(CC(=O)NCCSCc2ccco2)S(C)(=O)=O)c1 2.48%, CNC(=O)C[C@H]1C(=O)N(c2ccc(OC)cc2)C[C@@H]1Cc1ccccc1 1.07%, C=CCn1c(SCC(N)=O)nnc1-c1ccccc1OC 1.51%, C=CCN1[C@H](CC(C)C)COc2cccc(N3CCCC3)c2S1(=O)=O -4.7%, COc1cccc(CCNC(=O)COc2cccc3c2OC(C)(C)C3)c1 3.51%, COC(=O)C[C@@H]1CC[C@H]2[C@@H](COc3ccc(NS(=O)(=O)CC(F)(F)F)cc3C(=O)N2C)O1 0.55%, O=S(=O)(c1ccccc1)N1CCC(c2nc3ccccc3o2)CC1 -4.98%, Cc1cccc(C)c1NC(=O)CN1C(=O)C(C)Oc2ccccc21 (centres undefined) 1.55%, COC(=O)C1CN(Cc2cn(Cc3ccc(F)cc3)nn2)CCS(=O)(=O)N1Cc1ccc(Cl)cc1 (centres undefined) 0.64%
